Our source for the binding signal values is publication PMC7862700, “An all-to-all approach to the identification of sequence-specific readers for epigenetic DNA modifications on cytosine”.

Common to all, as to experiment: DAPPL (digital affinity profiling via proximity ligation, sequencing); 10 mM Tris-HCl pH 7.5, 50 mM NaCl, 1 mM DTT, 4% glycerol, room temperature, 30 min; GST-TFs on glutathione beads, 16-mer random dsDNA library, 0.1% formaldehyde crosslink after washing; high values mean tight binding
Assay [1] has as its target T1, FLI1 (Homo sapiens, UniProt Q01543 1-452).
T1 sequence: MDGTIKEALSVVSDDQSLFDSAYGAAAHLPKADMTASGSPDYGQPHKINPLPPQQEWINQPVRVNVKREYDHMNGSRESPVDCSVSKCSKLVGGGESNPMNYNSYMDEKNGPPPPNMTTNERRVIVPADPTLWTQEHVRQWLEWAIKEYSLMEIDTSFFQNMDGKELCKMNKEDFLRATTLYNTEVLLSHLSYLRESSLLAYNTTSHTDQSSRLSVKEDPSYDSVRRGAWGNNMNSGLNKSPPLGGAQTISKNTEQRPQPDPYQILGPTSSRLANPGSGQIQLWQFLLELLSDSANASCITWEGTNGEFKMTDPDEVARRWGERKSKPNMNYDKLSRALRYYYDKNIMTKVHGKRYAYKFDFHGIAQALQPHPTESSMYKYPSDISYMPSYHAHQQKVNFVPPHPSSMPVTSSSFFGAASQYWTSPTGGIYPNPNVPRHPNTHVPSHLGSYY
As to conditions: protein: recombinant; tags: N-terminal GST; dsDNA, one strand shown. The gist of the method:
(§1)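 Each value of binding signal is a hexamer's read frequency for a factor divided by the same hexamer's frequency in the tag-only sample. Barcoded, bead-captured GST fusions of human transcription factors made in yeast were pooled with that sample and incubated with 200 nmole of a random double-stranded 16-mer DNA library in Tris/NaCl/DTT/glycerol buffer at room temperature for 30 min. Washing, 0.1% formaldehyde crosslinking, proximity ligation, PCR and Illumina NextSeq500 sequencing followed.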

For assay [2], the target named is T2, ELK1 (Homo sapiens, UniProt P19419 1-428).
T2 sequence: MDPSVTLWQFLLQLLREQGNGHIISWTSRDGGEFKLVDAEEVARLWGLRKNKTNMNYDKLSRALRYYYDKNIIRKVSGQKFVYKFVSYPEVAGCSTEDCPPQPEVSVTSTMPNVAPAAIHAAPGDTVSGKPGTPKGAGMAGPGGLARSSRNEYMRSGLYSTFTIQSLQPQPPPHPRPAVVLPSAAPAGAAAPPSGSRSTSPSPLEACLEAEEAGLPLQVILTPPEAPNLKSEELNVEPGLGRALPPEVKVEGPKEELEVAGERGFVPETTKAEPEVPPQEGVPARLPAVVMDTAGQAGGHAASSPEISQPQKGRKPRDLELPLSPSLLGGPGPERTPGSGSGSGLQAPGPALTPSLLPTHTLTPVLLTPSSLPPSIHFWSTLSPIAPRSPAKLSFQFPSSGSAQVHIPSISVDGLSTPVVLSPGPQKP
To be noted: protein: recombinant; tags: N-terminal GST; dsDNA, one strand shown. The gist of the method:
as §1

Assay [3] concerns the target T3, GABPA (Homo sapiens, UniProt Q06546 1-454).
T3 sequence: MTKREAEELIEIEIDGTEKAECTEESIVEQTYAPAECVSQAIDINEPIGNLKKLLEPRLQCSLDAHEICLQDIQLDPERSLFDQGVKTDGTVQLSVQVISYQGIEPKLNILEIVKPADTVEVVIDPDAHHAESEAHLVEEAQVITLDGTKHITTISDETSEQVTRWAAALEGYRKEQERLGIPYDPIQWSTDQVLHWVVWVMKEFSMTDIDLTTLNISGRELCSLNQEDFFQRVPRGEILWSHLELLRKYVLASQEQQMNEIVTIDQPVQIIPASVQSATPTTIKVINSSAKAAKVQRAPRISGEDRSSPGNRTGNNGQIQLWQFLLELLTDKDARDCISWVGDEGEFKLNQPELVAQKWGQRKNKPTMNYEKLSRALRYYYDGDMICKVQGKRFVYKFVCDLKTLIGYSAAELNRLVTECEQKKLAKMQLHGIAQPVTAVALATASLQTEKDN
As to conditions: protein: recombinant; tags: N-terminal GST; dsDNA, one strand shown. The gist of the method: as §1

For assay [4], the target named is T4, ERG (Homo sapiens, UniProt P11308 1-479).
T4 sequence: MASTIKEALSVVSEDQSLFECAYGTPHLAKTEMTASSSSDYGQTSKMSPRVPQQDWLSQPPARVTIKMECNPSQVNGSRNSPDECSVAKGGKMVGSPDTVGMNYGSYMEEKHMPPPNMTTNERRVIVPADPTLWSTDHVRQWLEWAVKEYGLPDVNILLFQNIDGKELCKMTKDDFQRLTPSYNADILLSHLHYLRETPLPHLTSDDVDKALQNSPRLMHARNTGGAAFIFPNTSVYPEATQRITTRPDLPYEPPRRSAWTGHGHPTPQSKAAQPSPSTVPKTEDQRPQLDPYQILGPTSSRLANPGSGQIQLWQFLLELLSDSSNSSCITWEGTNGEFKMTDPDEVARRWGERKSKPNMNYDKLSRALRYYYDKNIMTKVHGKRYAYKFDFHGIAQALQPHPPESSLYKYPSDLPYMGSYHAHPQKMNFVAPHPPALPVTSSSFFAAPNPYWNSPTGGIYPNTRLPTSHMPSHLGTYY
As to conditions: protein: recombinant; tags: N-terminal GST; dsDNA, one strand shown. The gist of the method: as §1

Assay [5] deals with ELF1 (Homo sapiens, UniProt P32519 1-619). As to conditions: protein: recombinant; tags: N-terminal GST; dsDNA, one strand shown. The gist of the method: as §1
ELF1, sequence (P32519 whole entry): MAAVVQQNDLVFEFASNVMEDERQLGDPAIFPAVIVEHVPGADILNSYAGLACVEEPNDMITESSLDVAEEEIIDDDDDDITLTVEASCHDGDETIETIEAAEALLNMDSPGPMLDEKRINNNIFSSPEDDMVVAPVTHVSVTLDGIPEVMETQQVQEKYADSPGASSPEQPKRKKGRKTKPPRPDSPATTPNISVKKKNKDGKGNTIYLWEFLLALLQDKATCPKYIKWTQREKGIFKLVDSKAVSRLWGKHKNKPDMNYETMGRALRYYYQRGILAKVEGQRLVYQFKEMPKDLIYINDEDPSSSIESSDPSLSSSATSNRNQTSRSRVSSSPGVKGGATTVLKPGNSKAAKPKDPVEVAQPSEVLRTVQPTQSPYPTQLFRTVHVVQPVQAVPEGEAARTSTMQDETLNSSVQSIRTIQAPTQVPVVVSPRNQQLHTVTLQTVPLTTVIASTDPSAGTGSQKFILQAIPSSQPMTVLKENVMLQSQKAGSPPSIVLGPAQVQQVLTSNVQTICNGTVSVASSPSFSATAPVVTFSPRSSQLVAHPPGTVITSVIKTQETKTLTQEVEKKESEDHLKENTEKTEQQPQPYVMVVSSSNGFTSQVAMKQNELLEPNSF
For assay [6], the target named is T5, EHF (Homo sapiens, UniProt Q9NZC4 1-300).
T5 sequence: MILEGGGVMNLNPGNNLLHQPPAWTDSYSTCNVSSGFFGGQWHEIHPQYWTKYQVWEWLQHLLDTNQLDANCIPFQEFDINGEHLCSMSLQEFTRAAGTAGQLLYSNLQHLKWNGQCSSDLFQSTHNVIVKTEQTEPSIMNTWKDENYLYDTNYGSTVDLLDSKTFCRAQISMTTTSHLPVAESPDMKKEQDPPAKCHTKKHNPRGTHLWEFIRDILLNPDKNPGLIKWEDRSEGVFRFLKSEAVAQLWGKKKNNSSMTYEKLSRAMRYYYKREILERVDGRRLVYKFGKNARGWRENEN
As to conditions: protein: recombinant; tags: N-terminal GST; dsDNA, one strand shown. The gist of the method:
as §1

Assay [7] concerns the target SPIB (Homo sapiens, UniProt Q01892 1-262). As to conditions: protein: recombinant; tags: N-terminal GST; dsDNA, one strand shown. The gist of the method: as §1
The target of assay [8] is T6, ELK3 (Homo sapiens, UniProt P41970 1-407).
T6 sequence: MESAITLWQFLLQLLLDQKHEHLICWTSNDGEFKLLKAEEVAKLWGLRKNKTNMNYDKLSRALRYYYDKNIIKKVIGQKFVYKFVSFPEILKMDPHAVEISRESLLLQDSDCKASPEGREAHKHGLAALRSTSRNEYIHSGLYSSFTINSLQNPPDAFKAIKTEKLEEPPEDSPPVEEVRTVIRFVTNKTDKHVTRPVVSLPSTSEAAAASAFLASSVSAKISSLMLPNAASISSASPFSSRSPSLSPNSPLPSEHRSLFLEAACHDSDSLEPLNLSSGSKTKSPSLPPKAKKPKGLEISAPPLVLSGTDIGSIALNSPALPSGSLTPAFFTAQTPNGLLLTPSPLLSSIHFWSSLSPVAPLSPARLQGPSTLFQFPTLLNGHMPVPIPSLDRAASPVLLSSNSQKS
As to conditions: protein: recombinant; tags: N-terminal GST; dsDNA, one strand shown. The gist of the method: as §1

In assay [9] the target is T7, FEV (Homo sapiens, UniProt Q99581 1-238).
T7 sequence: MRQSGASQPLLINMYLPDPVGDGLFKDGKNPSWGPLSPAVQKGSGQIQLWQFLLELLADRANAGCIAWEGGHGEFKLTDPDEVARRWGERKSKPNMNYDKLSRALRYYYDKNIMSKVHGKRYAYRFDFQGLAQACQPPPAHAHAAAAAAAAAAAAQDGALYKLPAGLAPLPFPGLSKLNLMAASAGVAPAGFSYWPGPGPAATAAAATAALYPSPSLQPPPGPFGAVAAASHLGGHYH
As to conditions: protein: recombinant; tags: N-terminal GST; dsDNA, one strand shown. In a few lines: as §1

Assay [10] addresses ETV5 (Homo sapiens, UniProt P41161 1-510). As to conditions: protein: recombinant; tags: N-terminal GST; dsDNA, one strand shown. The gist of the method: as §1
In assay [11] the target is HSF1 (Homo sapiens, UniProt Q00613 1-529). To be noted: protein: recombinant; tags: N-terminal GST; chain copies: 3; dsDNA, one strand shown. In a few lines:
as §1

Assay [12] concerns the target ELF4 (Homo sapiens, UniProt Q99607 1-663). To be noted: protein: recombinant; tags: N-terminal GST; dsDNA, one strand shown. The gist of the method: as §1
For assay [13], the target named is T8, ELK4 (Homo sapiens, UniProt P28324-2 1-405).
T8 sequence: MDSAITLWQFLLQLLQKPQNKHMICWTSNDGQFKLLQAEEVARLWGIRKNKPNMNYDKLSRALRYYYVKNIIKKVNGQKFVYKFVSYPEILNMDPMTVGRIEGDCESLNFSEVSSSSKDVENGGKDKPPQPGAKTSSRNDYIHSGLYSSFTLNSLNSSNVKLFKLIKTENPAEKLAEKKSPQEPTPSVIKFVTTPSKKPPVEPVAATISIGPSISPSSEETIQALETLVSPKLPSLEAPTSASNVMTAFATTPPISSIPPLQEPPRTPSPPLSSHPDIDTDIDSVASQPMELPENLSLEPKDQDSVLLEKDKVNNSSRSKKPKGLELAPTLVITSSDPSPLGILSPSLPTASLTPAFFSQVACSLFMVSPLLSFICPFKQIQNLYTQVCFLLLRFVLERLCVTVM
As to conditions: protein: recombinant; tags: N-terminal GST; dsDNA, one strand shown. The gist of the method:
as §1

Assay [14] concerns the target T9, ETV2 (Homo sapiens, UniProt O00321 1-342).
T9 sequence: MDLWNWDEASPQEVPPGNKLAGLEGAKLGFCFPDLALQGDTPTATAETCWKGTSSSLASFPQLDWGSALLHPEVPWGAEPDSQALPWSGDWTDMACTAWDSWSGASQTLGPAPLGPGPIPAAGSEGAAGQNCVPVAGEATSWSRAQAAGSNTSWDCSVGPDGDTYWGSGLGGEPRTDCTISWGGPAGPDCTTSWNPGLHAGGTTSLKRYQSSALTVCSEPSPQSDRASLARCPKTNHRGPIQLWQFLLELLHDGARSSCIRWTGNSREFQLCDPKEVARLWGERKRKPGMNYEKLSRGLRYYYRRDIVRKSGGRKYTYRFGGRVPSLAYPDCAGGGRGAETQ
To be noted: protein: recombinant; tags: N-terminal GST; dsDNA, one strand shown. In a few lines:
as §1

Assay [15] deals with T10, ELF3 (Homo sapiens, UniProt P78545 1-371).
T10 sequence: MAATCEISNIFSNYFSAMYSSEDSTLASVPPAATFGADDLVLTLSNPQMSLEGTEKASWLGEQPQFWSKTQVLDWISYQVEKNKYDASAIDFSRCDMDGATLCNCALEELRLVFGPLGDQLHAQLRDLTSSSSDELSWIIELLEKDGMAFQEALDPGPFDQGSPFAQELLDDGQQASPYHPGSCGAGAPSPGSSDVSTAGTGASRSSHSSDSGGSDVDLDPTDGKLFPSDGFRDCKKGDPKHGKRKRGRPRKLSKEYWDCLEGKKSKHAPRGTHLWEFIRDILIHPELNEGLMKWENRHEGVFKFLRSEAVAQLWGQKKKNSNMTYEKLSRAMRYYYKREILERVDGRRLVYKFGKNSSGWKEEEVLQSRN
As to conditions: protein: recombinant; tags: N-terminal GST; dsDNA, one strand shown. In a few lines: as §1

Assay [16] has as its target CRX (Homo sapiens, UniProt O43186 1-299). As to conditions: protein: recombinant; tags: N-terminal GST; dsDNA, one strand shown. In a few lines: as §1
Assay [17] concerns the target ETV1 (Homo sapiens, UniProt P50549 1-477). As to conditions: protein: recombinant; tags: N-terminal GST; dsDNA, one strand shown. The gist of the method: as §1

HSF1, sequence (Q00613 whole entry): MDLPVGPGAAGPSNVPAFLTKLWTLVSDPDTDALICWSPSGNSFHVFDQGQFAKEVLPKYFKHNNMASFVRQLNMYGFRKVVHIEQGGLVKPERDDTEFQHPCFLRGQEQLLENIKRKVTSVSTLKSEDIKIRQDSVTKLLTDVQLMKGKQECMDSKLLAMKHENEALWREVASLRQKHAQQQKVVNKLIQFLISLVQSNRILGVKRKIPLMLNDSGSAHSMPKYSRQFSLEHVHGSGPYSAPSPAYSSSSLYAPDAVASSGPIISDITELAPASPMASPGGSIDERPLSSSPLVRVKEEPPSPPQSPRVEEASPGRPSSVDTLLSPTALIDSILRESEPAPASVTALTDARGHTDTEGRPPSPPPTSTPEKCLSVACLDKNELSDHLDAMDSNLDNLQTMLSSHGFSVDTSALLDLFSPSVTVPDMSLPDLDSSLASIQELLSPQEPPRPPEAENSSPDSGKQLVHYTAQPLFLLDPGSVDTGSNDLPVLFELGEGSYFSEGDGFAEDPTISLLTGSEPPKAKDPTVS
ELF4, sequence (Q99607 whole entry): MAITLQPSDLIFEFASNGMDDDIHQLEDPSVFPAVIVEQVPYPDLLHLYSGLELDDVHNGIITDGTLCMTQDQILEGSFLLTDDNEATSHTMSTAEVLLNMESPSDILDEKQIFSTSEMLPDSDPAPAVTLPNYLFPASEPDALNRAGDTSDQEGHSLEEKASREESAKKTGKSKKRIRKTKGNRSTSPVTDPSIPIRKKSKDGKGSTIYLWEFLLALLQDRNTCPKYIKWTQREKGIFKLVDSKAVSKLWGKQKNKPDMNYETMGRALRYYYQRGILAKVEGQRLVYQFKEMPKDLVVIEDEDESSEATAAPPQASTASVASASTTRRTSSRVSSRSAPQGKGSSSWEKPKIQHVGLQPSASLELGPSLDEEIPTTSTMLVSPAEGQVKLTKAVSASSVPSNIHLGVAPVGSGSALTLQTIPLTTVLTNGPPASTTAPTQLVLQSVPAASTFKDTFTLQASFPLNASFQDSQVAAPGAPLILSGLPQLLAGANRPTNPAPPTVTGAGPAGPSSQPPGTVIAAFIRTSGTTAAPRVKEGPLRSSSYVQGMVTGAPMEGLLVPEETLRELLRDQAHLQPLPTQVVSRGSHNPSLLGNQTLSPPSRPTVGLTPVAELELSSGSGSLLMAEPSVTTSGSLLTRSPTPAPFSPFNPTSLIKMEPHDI
ETV1, sequence (P50549 whole entry): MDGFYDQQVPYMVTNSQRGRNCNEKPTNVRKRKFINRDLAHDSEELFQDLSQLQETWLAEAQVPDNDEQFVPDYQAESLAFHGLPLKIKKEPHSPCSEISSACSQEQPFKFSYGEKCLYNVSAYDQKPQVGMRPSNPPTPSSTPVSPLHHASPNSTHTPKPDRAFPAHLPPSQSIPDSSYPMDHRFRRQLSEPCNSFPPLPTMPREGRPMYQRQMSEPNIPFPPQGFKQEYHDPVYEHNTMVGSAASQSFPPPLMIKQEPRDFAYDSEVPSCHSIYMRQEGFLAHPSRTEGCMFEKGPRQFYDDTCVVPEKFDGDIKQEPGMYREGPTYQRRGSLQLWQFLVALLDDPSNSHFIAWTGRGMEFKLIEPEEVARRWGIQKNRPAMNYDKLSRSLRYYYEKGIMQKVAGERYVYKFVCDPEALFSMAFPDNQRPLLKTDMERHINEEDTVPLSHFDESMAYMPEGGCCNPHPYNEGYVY
CRX, sequence (O43186 whole entry): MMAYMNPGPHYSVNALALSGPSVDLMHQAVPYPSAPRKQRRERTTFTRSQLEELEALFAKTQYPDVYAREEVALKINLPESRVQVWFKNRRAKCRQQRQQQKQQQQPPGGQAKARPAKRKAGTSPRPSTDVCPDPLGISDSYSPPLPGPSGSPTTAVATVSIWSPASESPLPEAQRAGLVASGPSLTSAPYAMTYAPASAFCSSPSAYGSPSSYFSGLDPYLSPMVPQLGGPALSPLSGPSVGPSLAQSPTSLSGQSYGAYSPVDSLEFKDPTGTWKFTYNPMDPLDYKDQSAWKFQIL
SPIB, sequence (Q01892 whole entry): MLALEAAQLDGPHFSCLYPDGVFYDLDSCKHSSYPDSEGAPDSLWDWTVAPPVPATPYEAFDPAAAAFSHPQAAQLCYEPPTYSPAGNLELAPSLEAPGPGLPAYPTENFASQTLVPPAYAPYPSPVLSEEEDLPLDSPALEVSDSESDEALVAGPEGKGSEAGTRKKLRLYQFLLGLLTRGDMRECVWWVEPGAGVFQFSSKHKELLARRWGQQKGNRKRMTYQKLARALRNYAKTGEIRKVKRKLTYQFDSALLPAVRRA
ETV5, sequence (P41161 whole entry): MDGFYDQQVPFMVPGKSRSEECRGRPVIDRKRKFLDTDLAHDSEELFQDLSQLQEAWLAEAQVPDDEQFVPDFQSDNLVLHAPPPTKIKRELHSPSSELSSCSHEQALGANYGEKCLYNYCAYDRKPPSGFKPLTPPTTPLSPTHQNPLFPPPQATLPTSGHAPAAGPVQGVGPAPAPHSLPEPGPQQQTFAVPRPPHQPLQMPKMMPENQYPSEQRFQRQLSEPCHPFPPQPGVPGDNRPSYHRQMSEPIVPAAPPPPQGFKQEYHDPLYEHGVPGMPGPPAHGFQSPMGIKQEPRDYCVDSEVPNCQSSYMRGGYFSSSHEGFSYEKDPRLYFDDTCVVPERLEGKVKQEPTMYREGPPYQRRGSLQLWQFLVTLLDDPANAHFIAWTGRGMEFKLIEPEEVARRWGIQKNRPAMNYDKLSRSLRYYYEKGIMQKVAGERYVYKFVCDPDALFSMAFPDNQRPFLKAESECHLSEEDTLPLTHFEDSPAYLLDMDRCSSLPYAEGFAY

Take AATCCA: the binding signal in [1] is 1.09 fold enrichment (6-mer frequency, TF over GST control); in assay [2], 1.07 fold enrichment (6-mer frequency, TF over GST control); in [3], 1.09 fold enrichment (6-mer frequency, TF over GST control); in assay [4], 1.1 fold enrichment (6-mer frequency, TF over GST control); in assay [5], 1.09 fold enrichment (6-mer frequency, TF over GST control); in assay [6] it was 1.07 fold enrichment (6-mer frequency, TF over GST control). For the same sequence, the binding signal in assay [7] was 1.12 fold enrichment (6-mer frequency, TF over GST control); in assay [8], 1.07 fold enrichment (6-mer frequency, TF over GST control); in [9] it was 1.11 fold enrichment (6-mer frequency, TF over GST control); in assay [10], 1.07 fold enrichment (6-mer frequency, TF over GST control); in assay [11], 1.78 fold enrichment (6-mer frequency, TF over GST control); in assay [12], 1.12 fold enrichment (6-mer frequency, TF over GST control). Also, the binding signal was 1.18 fold enrichment (6-mer frequency, TF over GST control) in assay [13]; 1.03 fold enrichment (6-mer frequency, TF over GST control) in assay [14]; 1.1 fold enrichment (6-mer frequency, TF over GST control) in [15]; 2.33 fold enrichment (6-mer frequency, TF over GST control) in assay [16]; 1.12 fold enrichment (6-mer frequency, TF over GST control) in assay [17].
